Structures are written as SMILES. About 660 (0.18%) of roughly 370,000 compounds were called active. Cut-off read from the data, not from the text of the source: active = inhibition above about 11%; inactive = the rest. For the sample, actives were picked, then their nearest neighbours and some compounds at random.

The inhibition is the relative decrease from the control value, in per cent.

The target of the assay is 1-phosphatidylinositol 4,5-bisphosphate phosphodiesterase beta-3 (Homo sapiens) (UniProt Q01970). As to the kind of experiment: phospholipase C beta3 enzyme inhibition – biochemical, fluorescence, primary screen (AID 720704).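 Note: 0% = median of compound wells on plate and 100% = full blocker control.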 The note with it: Purified PLC-beta3, fluorogenic substrate, at 12.2 µM, hits give high values.
Sequence of 1-phosphatidylinositol 4,5-bisphosphate phosphodiesterase beta-3 (Homo sapiens) (Q01970 whole entry, looked up): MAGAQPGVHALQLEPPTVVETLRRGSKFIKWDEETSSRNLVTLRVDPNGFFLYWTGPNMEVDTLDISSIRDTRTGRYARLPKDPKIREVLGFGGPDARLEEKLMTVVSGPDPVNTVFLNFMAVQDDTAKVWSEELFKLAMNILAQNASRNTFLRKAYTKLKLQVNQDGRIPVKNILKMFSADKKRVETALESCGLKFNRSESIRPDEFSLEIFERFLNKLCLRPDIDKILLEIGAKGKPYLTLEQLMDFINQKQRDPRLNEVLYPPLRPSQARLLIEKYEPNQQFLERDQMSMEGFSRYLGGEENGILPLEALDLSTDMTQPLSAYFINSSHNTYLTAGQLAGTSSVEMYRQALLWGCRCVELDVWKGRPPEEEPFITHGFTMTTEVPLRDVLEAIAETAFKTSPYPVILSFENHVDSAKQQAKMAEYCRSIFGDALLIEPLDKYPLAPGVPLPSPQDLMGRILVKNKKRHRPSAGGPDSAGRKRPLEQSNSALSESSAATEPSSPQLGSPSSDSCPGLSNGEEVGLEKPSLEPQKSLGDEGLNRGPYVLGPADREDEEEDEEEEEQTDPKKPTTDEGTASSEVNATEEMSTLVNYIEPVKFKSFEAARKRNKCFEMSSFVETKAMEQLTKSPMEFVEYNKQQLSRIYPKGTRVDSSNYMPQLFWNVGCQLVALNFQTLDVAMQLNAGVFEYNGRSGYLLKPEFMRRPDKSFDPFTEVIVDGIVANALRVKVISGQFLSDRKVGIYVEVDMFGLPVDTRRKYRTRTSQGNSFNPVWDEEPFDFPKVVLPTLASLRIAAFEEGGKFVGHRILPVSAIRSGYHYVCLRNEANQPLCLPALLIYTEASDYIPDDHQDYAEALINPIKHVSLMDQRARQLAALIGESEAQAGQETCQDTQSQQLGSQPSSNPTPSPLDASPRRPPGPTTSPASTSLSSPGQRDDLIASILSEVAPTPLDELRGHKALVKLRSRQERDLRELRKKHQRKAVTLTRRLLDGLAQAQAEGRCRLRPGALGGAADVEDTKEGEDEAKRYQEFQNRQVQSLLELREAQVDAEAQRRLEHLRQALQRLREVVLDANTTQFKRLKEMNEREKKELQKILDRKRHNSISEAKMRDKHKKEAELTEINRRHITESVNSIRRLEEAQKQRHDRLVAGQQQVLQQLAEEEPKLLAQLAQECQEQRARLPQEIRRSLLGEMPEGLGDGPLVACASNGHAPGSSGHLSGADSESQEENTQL
Consider `O=C(CSc1nc2ccccc2o1)N1CCN(c2ccc(Cl)cc2)CC1`, for which the inhibition was -0.03% (inactive).
Consider `COC(=O)C1CC2=C(CC(C)(C)CC2=O)N(c2ccccc2)C1=O` (configuration not stated), for which the inhibition was -3.14% (inactive).
To `O=C(NC1CC1)C1CCCN(C(=O)NC2CCCCC2)C1` (configuration not stated) belongs -7.45% (inactive).
As for `CCOC(=O)C1CCN(C(=O)c2cccc(S(=O)(=O)N(CC)c3ccccc3)c2)CC1`, the figure is -9.7% (inactive); as for `Cc1ccc(NC(=O)C(C)OC(=O)Cc2c[nH]c3ccccc23)cc1S(=O)(=O)N1CCOCC1` (configuration not stated), -3.66% (inactive); as for `C=CCn1c(SCc2ccc(Cl)c(Cl)c2)nnc1C(CO)NC(=O)c1ccc(OC)cc1` (configuration not stated), 4.74% (inactive).
In the case of `Cc1cccc(C)c1NC(=O)C1CCCN1C(=O)OC(C)(C)C` (configuration not stated), the inhibition is 0.37% (inactive).
With `C=CCSc1nc2c(c(=O)[nH]1)C(C(C)C)C(C#N)=C(N)O2` (configuration not stated), the inhibition is -5.98% (inactive).
As for `Cc1ccc(C(=O)OCC(=O)Nc2ccc(Cl)cn2)cc1S(=O)(=O)N1CCOCC1`, the figure is -6.74% (inactive); as for `CCN1C(=O)CS/C1=N\c1nccs1`, 0.11% (inactive).
As for `Cc1cc(NC(=O)COC(=O)c2ccc(F)c(S(=O)(=O)N3CCOCC3)c2)no1`, the figure is 11.6% (active); as for `CCOc1ccc(C(=O)NCCCN2CCCC2=O)cc1`, 2.32% (inactive).
As to `CN1C(CC(=O)Nc2ccc(Br)cc2)c2ccccc2CC1(C)C` (configuration not stated), the inhibition is -1.47% (inactive).
With `O=S(=O)(c1ccc(F)cc1)N1CCN=C1SCc1cccc(F)c1`, the inhibition is -7.5% (inactive).
To `COC(=O)c1cc(NC(=O)c2nn(C)c(=O)c3ccccc23)cc(C(=O)OC)c1` belongs 0.09% (inactive); to `NC(=O)c1nnsc1-c1ccc(-c2snnc2C(N)=O)cc1`, -6.22% (inactive); to `Cc1ccc(/C=C/C(=O)O)cc1S(=O)(=O)N1CCC(Cc2ccccc2)CC1`, -3.09% (inactive).
To `O=C(Nc1cccc2ccccc12)c1[nH]c(-c2ccccc2)c2c1C(=O)N(C1CC1)C2=O` belongs -1.92% (inactive).
As for `O=C(NC(CC(=O)N1CCN(c2ccccc2)CC1)c1ccccc1)c1ccccc1Cl` (configuration not stated), the figure is 2.68% (inactive); as for `Cc1cccc(C(=O)NCCCN2CCCC2=O)c1`, 11.5% (active).
As to `Cc1cccc(C(=O)Nc2ccccc2C(=O)NCc2cccnc2)c1`, the inhibition is 2.86% (inactive).
With `CCOC(=O)N1CCN(Cc2nc(Cc3cccc(C(F)(F)F)c3)no2)CC1`, the inhibition is -6.49% (inactive).
As to `O=C(COC(=O)c1ccc(F)c(S(=O)(=O)N2CCOCC2)c1)NCc1ccc2c(c1)OCO2`, the inhibition is -5.58% (inactive).
As for `C=CCn1c(=O)n(C)c2c(=O)n(C)c(=O)n(C)c21`, the figure is 0.17% (inactive).
For `C/C(CC(O)(/C=N/O)c1ccccc1)=N\O` (configuration not stated), the inhibition was 3.84% (inactive).
To `CCN1CN(Cc2ccccc2)CNC1=S` belongs 6.18% (inactive); to `O=S1(=O)C[C@@H](N2CCN(CCO)CC2)[C@H](COCc2ccccc2)N1`, -7.43% (inactive).
In the case of `CC1Cc2ccccc2N1C(=O)Cn1cnc2ccccc2c1=O` (configuration not stated), the inhibition is -1.51% (inactive).
Turning to `Cc1nnc(SCc2ccc(C(=O)c3ccc(Cl)cc3)o2)n1-c1ccccc1`, the inhibition is 0.27% (inactive).
With `CCC1C(C#N)=C(SC)NC2=C1C(=O)CC(C)(C)C2` (configuration not stated), the inhibition was -65.6% (inactive).
As for `COc1ccc(C(=O)NC2(C(F)(F)F)NC(=O)N(CCCc3ccccc3)C2=O)c(OC)c1OC` (configuration not stated), the figure is 0.7% (inactive).
Take `CCC[C@H]1CCCC/C=C\CCCC(=O)OCCN1C(=O)OC(C)(C)C`: the inhibition was 13.5% (active).
As for `CCOc1ccc(S(=O)(=O)Nc2ccncc2)c(C)c1C`, the figure is 1.51% (inactive); as for `Cc1nc2ccccc2nc1CC(O)(c1ccccc1)c1ccccc1`, 11.5% (active); as for `COc1ccc(C)cc1NC(=O)CSc1nnc(CC(=O)Nc2ccccc2F)n1C`, -4.5% (inactive).
As for `CC(=O)C1=C(O)C(=O)N(c2cccnc2)C1c1ccc([N+](=O)[O-])cc1` (configuration not stated), the figure is 4.27% (inactive).
With `CC(=O)c1c(C)[nH]c(C(=O)N2CCN(S(=O)(=O)c3ccc(F)c(F)c3)CC2)c1C`, the inhibition is -2.62% (inactive).
To `O=S(=O)(NCCSc1ccccn1)c1ccc(Cl)cc1` belongs 4.09% (inactive).
For the compound `COC(=O)C1=C(N)Oc2cc(C)oc(=O)c2C1c1cccnc1` (configuration not stated), the inhibition was -0.05% (inactive).
Take `CCc1c(Nc2ccccc2C)nc(N)[nH]c1=O`: the inhibition was 14.8% (active).
As for `Cn1ncc2c(Nc3cccc4ccccc34)ncnc21`, the figure is -6.23% (inactive); as for `CCOC(=O)C1C(c2ccc(OC)c(OC)c2)c2c([nH][nH]c2=O)CC1(C)O` (configuration not stated), -7.78% (inactive); as for `COc1ccc(S(=O)(=O)N2CCC(C(=O)OCC(=O)c3ccccc3)CC2)cc1[N+](=O)[O-]`, 10.8% (active).
For `O=C(O)CCCCOn1ccnc1`, the inhibition is 1.89% (inactive).
To `O=C(C(=O)N1CCN(c2ccccc2)CC1)c1ccc2c(c1)OCO2` belongs -0.14% (inactive); to `Cc1cc(NC(=O)c2ccc(F)cc2)ccc1NC(=O)c1ccco1`, 12.6% (active); to `CCC(C)(C(=O)NC1CCCCC1)N(C)C(=O)c1ccc2c(c1)OCO2` (configuration not stated), 3.07% (inactive).
As for `Cc1ccc2nc(-c3ccc(SCC(=O)Nc4cc(C)on4)nc3)[nH]c2c1`, the figure is -55.5% (inactive).
For the compound `CC(C)c1nc2oc3c(N4CCN(C)CC4)ncnc3c2c2c1CCC2`, the inhibition was -17.2% (inactive).
On to `CCCCc1nc2ccccc2c(NC(=O)CN2CCN(C)CC2)c1CCC`, for which the inhibition was 32% (active).
To `Nc1ccn(CC(=O)N2CCN(c3ccccn3)CC2)c(=O)n1` belongs -1.87% (inactive); to `O=c1ccc2c(-c3ccccc3S(=O)(=O)O)c3ccc(O)c(O)c3oc-2c1O`, 11.7% (active); to `CC1(C)CN(CCc2ccccc2)C(=O)[C@H]1CC(=O)Nc1ccc(Br)cc1`, 1.65% (inactive).
As for `CCOc1ccccc1NC(=O)c1cccnc1`, the figure is 12.6% (active); as for `Cc1ccc(C)c(N(CC(=O)NCc2ccco2)C(=O)CCC(=O)Nc2ccccn2)c1`, -1.21% (inactive).
Turning to `COc1ccc(C(N)c2csc(NC(=O)Nc3cccc(C(F)(F)F)c3)n2)cc1` (configuration not stated), the inhibition was 11.1% (active).
To `CC1=C(C)C(=O)OC(C(C)C2CCC3C4CC=C5CC(OC6OC(COC7OC(CO)C(O)C(O)C7O)C(O)C(O)C6O)CC(O)C5(C)C4CCC23C)C1` (configuration not stated) belongs 4.96% (inactive).
As for `O=C(CSc1nc2ccccc2o1)N1c2ccccc2Sc2ccc(Cl)cc21`, the figure is -0.49% (inactive); as for `O=C1NC(=O)C(CCc2ccccc2)(c2ccccc2)N1` (configuration not stated), 2.82% (inactive).
For the compound `CCC1CCCCN1C(=O)CSc1nc2c(c(=O)n1C)SC(C)C2` (configuration not stated), the inhibition was -1.75% (inactive).
In the case of `CCOC(=O)c1cnc(SCc2nc(N)nc(Nc3ccc(OC)cc3)n2)nc1N`, the inhibition is 0.61% (inactive).
To `CC1CCN(S(=O)(=O)c2ccc(S(=O)(=O)NCc3ccco3)cc2)CC1` belongs 10.8% (active).
For the compound `CC(=O)O[C@]1(C(C)=O)CC[C@H]2[C@@H]3C=C(C)C4=CC(=O)CC[C@]4(C)[C@H]3CC[C@@]21C`, the inhibition was -0.43% (inactive).
As for `CCCOc1ccc(Cc2c(O)nc(N)[nH]c2=O)cc1C`, the inhibition was -5% (inactive).
Consider `NC(c1csc(NC(=O)Nc2ccccc2Oc2ccccc2)n1)c1ccccc1Cl` (configuration not stated), for which the inhibition is -2.19% (inactive).
For the compound `CCOC(=O)[C@H]1CCC[C@@H](NS(=O)(=O)c2ccc(NC(C)=O)cc2)C1`, the inhibition is -1.08% (inactive).
With `O=C(C[C@H]1C(=O)N(c2ccc(F)c(F)c2)C[C@@H]1Cc1ccccc1)Nc1ccccc1`, the inhibition was 12.1% (active).
Regarding `CC(=O)n1cc([C@H]2C=C(C(=O)N3CCOCC3)O[C@@H](OCc3ccc(CO)cc3)C2)c2ccccc21`, the inhibition is -5.02% (inactive).
Consider `CCOc1ccc(OCC)c(NC(=O)CSc2nnc(Cn3cnc4ccccc43)n2C)c1`, for which the inhibition is 12.1% (active).
Consider `C=CC[C@@H](CC(=O)N[C@@H](CO)Cc1ccccc1)C(=O)N[C@H](COC(=O)[C@H](CC=C)CC(=O)OC(C)(C)C)Cc1ccccc1`, for which the inhibition is 2.78% (inactive).
To `Cc1cccc([C@H]2[C@@H]3C=CC[C@@H](C)[C@@H]3C(=O)N2Cc2ccccc2)c1` belongs -3.88% (inactive).
As for `Cc1ccsc1C(=O)N[C@@H](C)c1nnc2ccccn12`, the figure is -1.93% (inactive); as for `Oc1c(CN2CCCC2)cc(COCc2ccccc2)c2cccnc12`, 16.5% (active).
For `COc1ccc(C(=O)NC2CC2)cc1OC1CCN(Cc2ccc(SC)cc2)CC1`, the inhibition was -5.08% (inactive).
As for `C=C(Cl)COC(=O)C1C2C=CC(C2)C1C(=O)O` (configuration not stated), the figure is -0.54% (inactive); as for `O=C(c1ccc(F)cc1)N1CCCC(C(=O)N2CCCCC2)C1` (configuration not stated), -6.9% (inactive).
`CCO[C@@H]1OC(C(=O)NC2CC2)=C[C@H](C)[C@H]1CCCO`: the inhibition was 1.08% (inactive).
Regarding `CCC(=O)c1ccc(N2CCN(C(=O)c3cc([N+](=O)[O-])ccc3F)CC2)c(F)c1`, the inhibition was -2.14% (inactive).
Turning to `CCCOc1cccc(C(=O)NCCCNC(=O)c2cccnc2)c1`, the inhibition was -4.69% (inactive).
To `Cc1ccc(C2CC(c3cccc(NS(C)(=O)=O)c3)=NN2S(C)(=O)=O)cc1` (configuration not stated) belongs 0.24% (inactive); to `Cc1nnc(SCc2nc3ccccc3nc2C)s1`, 2.42% (inactive).
As to `Cc1cc(NC(=O)COn2nnc3ccccc32)no1`, the inhibition was 10.7% (active).
As for `CC(C)c1ccc(Nc2nnc(SCC(=O)c3nnc(-c4ccccc4)o3)s2)cc1`, the figure is -19.6% (inactive); as for `O=C(c1ccc2c(c1)OCO2)N1CCNc2ccccc2C1`, 12.9% (active); as for `CCc1c(Nc2ccccc2Cl)nc(N)[nH]c1=O`, 1.61% (inactive).
As for `O=C(COc1ccc(Cl)cc1)N1CCN(c2cccc(C(F)(F)F)c2)CC1`, the inhibition was 13.8% (active).
As for `O=C(NCCCN1CCCC1=O)c1cccc(S(=O)(=O)NCc2ccccc2)c1`, the figure is -4.88% (inactive).
To `Cc1cc(NC(=O)COc2ccccc2C#N)no1` belongs -4.84% (inactive); to `O=C1C(=O)N(c2ccccc2)C(c2ccccc2)C1c1ccccc1` (configuration not stated), -283% (inactive); to `COc1ccc(NC(=O)CCC(=O)N2CCN(S(=O)(=O)c3ccc(C)cc3)CC2)c(OC)c1`, -5.05% (inactive).
To `Cc1ccc(NC(=O)c2nc[nH]c2C(=O)N2CCCCC2)c(C(=O)c2ccccc2)c1` belongs -2.21% (inactive).
`COc1ccccc1/C=N\Nc1cc(C)nc(-n2nc(C)cc2C)n1`: the inhibition is 11.2% (active).

The values above are taken from PubChem BioAssay AID720704 (The Scripps Research Institute Molecular Screening Center, 2013).
